From PubChem BioAssay (NCATS) come the findings set out here.

Each structure is given as a SMILES string. Records with an inconclusive call do not appear. Active and inactive are the calls of the source. Calls come from the whole dose curve; as a rule, active = well fitted cell-killing curve with a large enough effect; inconclusive = small, poorly fitted or top-dose-only effect, or effect the other way; inactive = no such curve, though single readings can be large or run the other way.
Potency is the fitted concentration of half-maximal effect.

This assay is described as follows: Quantitative High-Throughput drug screen in 47 multiple myeloma cell lines against the NCATS MIPE library collection: Karpas620_DSMZ cell viability assay (AID 1918959). Note: nearly all actives have a fitted effect of over 30% in size. Conditions: Karpas620 myeloma viability, CellTiter-Glo ATP luminescence, 48 h; series mostly up to 45.8 µM. The text has this:
PI: Beverly A. Mock Ph.D.
Laboratory of Cancer Biology and Genetics,
Center for Cancer Research, National Cancer Institute,
National Institute of Health, Bethesda, Maryland
Drug resistance and disease progression are common in multiple myeloma (MM) patients, underscoring the need for new therapeutic combinations. […] We hypothesized that effective combinations would reduce MYC expression and enhance p16 activity. […] These preclinical data identify potentially useful drug combinations for evaluation in drug-resistant MM and reveal potential mechanisms of combined drug sensitivity.
Described herein is the primary MIPE qHTS used to cherrypick compounds. Validated compounds were then further tested for potential synergistic activiy.
[1] Peat TJ, Gaikwad SM, Dubois W, Gyabaah-Kessie N, Zhang S, Gorjifard S, Phyo Z, Andres M, Hughitt VK, Simpson RM, Miller MA, Girvin AT, Taylor A, Williams D, D'Antonio N, Zhang Y, Rajagopalan A, Flietner E, Wilson K, Zhang X, Shinn P, Klumpp-Thomas C, McKnight C, Itkin Z, Chen L, Kazandijian D, Zhang J, Michalowski AM, Simmons JK, Keats J, Thomas CJ, Mock BA. Drug combinations identified by high-throughput screening promote cell cycle transition and upregulate Smad pathways in myeloma. Cancer Lett. 2023 Aug 1;568:216284. doi: 10.1016/j.canlet.2023.216284. Epub 2023 Jun 24. PMID: 37356470; PMCID: PMC10408729.
SEQUENCE No. (e.g., 1, 2, 3, etc.); […] (e.g., Cells, Incubation, Reagent, etc.); VALUE and DESCRIPTION.
1; Cells; 5 uL; white, solid bottom 1536-well Greiner assay plate.
2; Compounds; 23 nL; Kalypsis pin tool (Wako USA) equipped with a 1536-well pin head to transfer to the assay plates.
3; Incubation; 48 hours; 37C incubation.
4; Reagent;5uL; CellTiter Glo (Promega).
5; Detector; 425V; Luminescence; Viewlux PerkinElmer.
NOTES (numbers refer to Sequence numbers above)
1. The cell-based screening methods employed in this study were like those previously published. Briefly, the corresponding myeloma cell lines were screened in 1,536-well plates with 500 cells, 5-uL per well for inhibition of cell viability (assessed by measuring ATP levels with CellTiterGlo).
2. NCATS MIPE 4.0 library of approved and investigational drugs were added using the Kalypsis pin tool. Wells treated with DMSO only for 100% viability and media only wells for 0% viability were used as controls.
3. The assay plates were covered and incubated for 48 hours in a 37C, 5% CO2 incubator with controlled humidity.
4. After 48 hours, CellTilter-GloTM luminescent substrate mix (Promega) reagent was added to the assay plate and plates we incubated for 5 min at room temperature.
5. Signal was measured as median relative luminescence units on a ViewLux (PerkinElmer) multiplate reader.
[1] Heske CM, Davis MI, Baumgart JT, Wilson K, Gormally MV, Chen L, Zhang X, Ceribelli M, Duveau DY, Guha R, Ferrer M, Arnaldez FI, Ji J, Tran HL, Zhang Y, Mendoza A, Helman LJ, Thomas CJ. Matrix Screen Identifies Synergistic Combination of PARP Inhibitors and Nicotinamide Phosphoribosyltransferase (NAMPT) Inhibitors in Ewing Sarcoma. Clin Cancer Res. 2017 Dec 1;23(23):7301-7311. doi: 10.1158/1078-0432.CCR-17-1121. Epub 2017 Sep 12. PMID: 28899971; PMCID: PMC6636827.
A general note: Cellular ATP, detected with luciferase, serves as a proxy for viable cell number.
As to `Cn1c2ccccc2c2c3c(c4c5ccccc5n(CCC#N)c4c21)CNC3=O`, the Potency is 2350 nM (active).

In the case of `CCc1c2c(nc3ccc(O)cc13)-c1cc3c(c(=O)n1C2)COC(=O)[C@]3(O)CC`, the Potency is 743 nM (active).

Consider `COc1cc2ncn(-c3cc(OCc4ccccc4C(F)(F)F)c(C(N)=O)s3)c2cc1OC`, for which the Potency is 235 nM (active).

For the molecule `Cc1nc2ccc(CN(C)c3ccc(C(=O)N[C@@H](CCC(=O)O)C(=O)O)s3)cc2c(=O)[nH]1`, the Potency result was “inactive”.

For `CC(C)Nc1cc(C(F)(F)F)cc2nc(NC(=O)c3cccnc3)nn12`, the Potency result was “inactive”.

Turning to `CC1(C)CC(=O)c2c(C(F)(F)F)nn(-c3ccc(C(N)=O)c(NC4CCC(OC(=O)CN)CC4)c3)c2C1` (stereo not given), the Potency was 264 nM (active).

Turning to `CNC(=O)c1ccc(-c2cnc3ncc(Cc4ccc5ncccc5c4)n3n2)cc1F`, the Potency result was “inactive”.

Turning to `CC[C@@]1(O)C(=O)OCc2c1cc1n(c2=O)Cc2cc3cc(O)ccc3nc2-1`, the Potency is 1870 nM (active).

As for `CC1(O)CC(c2nc(-c3ccc4ccc(-c5ccccc5)nc4c3)c3c(N)nccn23)C1` (stereo not given), the Potency is 590 nM (active).

For `O=C(CCCCCCNC(=O)c1cnc(N(c2ccccc2)c2ccccc2)nc1)NO`, the Potency was 5900 nM (active).

With `CC(=O)Nc1nc(C)c(-c2ccc(Cl)c(S(=O)(=O)NCCO)c2)s1`, the Potency is 6620 nM (active).

As for `CCCCCN(CCC12CC3CC(CC(C3)C1)C2)C(=O)NCCCc1ccncc1`, the Potency is 2960 nM (active).

In the case of `Cc1cc(Nc2ncnc3ccc(-c4ccc(CNCCS(C)(=O)=O)o4)cc23)ccc1Oc1ccn2ncnc2c1`, the Potency is 5260 nM (active).

On to `Cc1ccc(C(=O)Nc2cccc(C(F)(F)F)c2)cc1-c1ccc2nc(NCCN3CCOCC3)ncc2c1`, for which the Potency was 2640 nM (active).

As for `CCOc1ccccc1OCCNC(C)Cc1ccc(OC)c(S(N)(=O)=O)c1` (stereo not given), the Potency result was “inactive”.

Turning to `Cc1cc(Nc2cc(N3CCN(C)CC3)nc(C=Cc3ccccc3)n2)n[nH]1`, the Potency was 12100 nM (active).

`Cc1c(NC(=O)OC[C@@H]2COCCN2)cn2ncnc(Nc3ccc4c(cnn4Cc4cccc(F)c4)c3)c12`: the Potency was 18700 nM (active).

With `CC(C)c1ccc(Cn2ccc3c4c(N)nc(NC5CC5)nc4ccc32)cc1`, the Potency was 1050 nM (active).

For the molecule `Cc1cc(Nc2nc(N[C@@H](C)c3ccc(F)cc3)c(C#N)cc2F)n[nH]1`, the Potency was 296 nM (active).

For `Cc1cc(N2CCOCC2)cc2[nH]c(-c3c(NC[C@@H](O)c4cccc(Cl)c4)cc[nH]c3=O)nc12`, the Potency was 418 nM (active).

Turning to `O=C(Nc1cc(C(F)(F)F)cc(C(F)(F)F)c1)c1cc(Cl)ccc1O`, the Potency is 833 nM (active).

On to `COc1cc(C(=O)N2CCC(N3CCN(C)CC3)CC2)ccc1Nc1ncc2c(n1)N(C)c1ccccc1C(=O)N2C`, for which the Potency was 3320 nM (active).

On to `COc1c(N2C[C@@H]3CCCN[C@H]3C2)c(F)cc2c(=O)c(C(=O)O)cn(C3CC3)c12`, for which the Potency result was “inactive”.

As to `O=C(O)c1ccc2cc(-c3ccc(O)c(C45CC6CC(CC(C6)C4)C5)c3)ccc2c1`, the Potency is 5260 nM (active).

For the molecule `CC(C)c1cnn2c(NCc3ccccc3)cc(N[C@@H](CO)[C@H](O)CO)nc12`, the Potency is 296 nM (active).

Take `COc1ccc(F)c(F)c1C(=O)c1cnc(NC2CCN(S(C)(=O)=O)CC2)nc1N`: the Potency is 2640 nM (active).

For the molecule `O=C(NC1CCNCC1)c1[nH]ncc1NC(=O)c1c(Cl)cccc1Cl`, the Potency was 935 nM (active).

Regarding `Fc1cc(-c2cccc3ncc(-c4cnn(C5CCNCC5)c4)nc23)cc(F)c1CN1CCOCC1`, the Potency is 7430 nM (active).

In the case of `Nc1ccccc1NC(=O)c1ccc(CNc2nccc(-c3cccnc3)n2)cc1`, the Potency was 1660 nM (active).

On to `Nc1ncnc2c1c(-c1cnc3[nH]ccc3c1)nn2C1CCCC1`, for which the Potency is 662 nM (active).

In the case of `C=CC(=O)Nc1cc2c(Nc3ccc(F)c(Cl)c3)ncnc2cc1C#CC(C)(C)N1CCN(C)CC1`, the Potency was 590 nM (active).

On to `CN(C)Cc1c(C(=O)NCCOc2ccc(C(=O)NO)cc2)oc2ccccc12`, for which the Potency was 743 nM (active).

Turning to `Cn1cc(-c2ccncc2)c(-c2ccc(OCc3ccc4ccccc4n3)cc2)n1`, the Potency was 4690 nM (active).

As for `COc1cccc2c(NCc3ccccc3)nc(-n3c(N)nc4ccccc43)nc12`, the Potency is 1480 nM (active).

Regarding `CS(=O)(=O)c1ccc(-c2cnc(N)c(C(=O)Nc3ccccc3)n2)cc1`, the Potency result is “inactive”.

On to `CN1CCN(c2ccc3nc(-c4c(N)c5c(F)cccc5[nH]c4=O)[nH]c3c2)CC1`, for which the Potency is 8330 nM (active).

Regarding `Clc1cccc(-c2nnnn2Cc2cccnc2)c1Cl`, the Potency result was “inactive”.

Take `O=c1c2ccccc2nc2n1CCc1c-2[nH]c2ccccc12`: the Potency was 18700 nM (active).

On to `COC(=O)Nc1ccc(-c2nc(N3CCOCC3)c3cnn(C4CCN(Cc5cccnc5)CC4)c3n2)cc1`, for which the Potency result is “inactive”.

As to `CN(C1CCc2c(c3ccccc3n2CC(=O)O)C1)S(=O)(=O)c1ccc(F)cc1` (stereo not given), the Potency is 2960 nM (active).
